UCHL1 block: human UCHL1 deubiquitinase inhibition. AID 1645859. P09936. purified UCHL1, Ub-rhodamine cleavage fluorescence. inhibition, % at 20 µM. 47,000 tested, 0.2% active
USP10 block: inhibitors of human USP10 deubiquitinase; Q14694; purified USP10, Ub-rhodamine fluorescence, 60 min; inhibition, % at 20 µM; 47,000 tested, 1.1% active; AID 1645856
Target sequence (Q14694 whole entry, looked up): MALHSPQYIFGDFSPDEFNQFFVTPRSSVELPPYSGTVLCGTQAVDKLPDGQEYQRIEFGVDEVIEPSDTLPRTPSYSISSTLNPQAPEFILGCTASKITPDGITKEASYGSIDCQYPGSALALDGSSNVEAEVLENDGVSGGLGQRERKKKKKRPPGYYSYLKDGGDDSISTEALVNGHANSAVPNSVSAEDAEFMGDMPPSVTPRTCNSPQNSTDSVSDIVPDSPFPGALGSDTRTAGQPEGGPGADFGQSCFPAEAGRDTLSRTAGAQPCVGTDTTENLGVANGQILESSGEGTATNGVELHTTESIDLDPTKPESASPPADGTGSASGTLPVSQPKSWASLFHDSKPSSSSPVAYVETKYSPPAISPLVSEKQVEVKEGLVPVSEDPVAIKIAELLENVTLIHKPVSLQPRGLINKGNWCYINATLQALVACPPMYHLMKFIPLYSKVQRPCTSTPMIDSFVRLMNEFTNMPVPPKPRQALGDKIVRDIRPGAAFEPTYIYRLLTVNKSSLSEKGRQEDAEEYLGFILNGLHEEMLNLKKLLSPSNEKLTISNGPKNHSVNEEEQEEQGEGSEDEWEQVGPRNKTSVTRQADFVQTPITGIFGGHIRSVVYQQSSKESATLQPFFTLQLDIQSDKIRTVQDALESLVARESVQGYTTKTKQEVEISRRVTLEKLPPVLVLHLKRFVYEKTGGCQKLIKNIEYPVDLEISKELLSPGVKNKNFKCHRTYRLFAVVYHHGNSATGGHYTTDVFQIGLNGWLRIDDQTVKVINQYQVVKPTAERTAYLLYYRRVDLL
USP7 block: inhibitors of human USP7 deubiquitinase | Q93009 | purified USP7, Ub-rhodamine cleavage fluorescence | 47,000 tested, 0.3% active | inhibition, % at 20 µM
OTUD3 block: blocks human OTUD3 ubiquitin-rhodamine cleavage | AID 1645858 | purified OTUD3, Ub-rhodamine fluorescence, 2 h | inhibition, % at 25 µM | 47,000 tested, 0.7% active
USP28 block: inhibitors of human USP28 deubiquitinase; 47,000 tested, 3% active; Q96RU2; purified USP28, Ub-rhodamine cleavage fluorescence, 30 min; inhibition, % at 25 µM; AID 1645857
Each line names hits and unclear results; the compound was inactive in the other large screens. An excerpt weighted towards active compounds, which were near 4.2% of everything screened. Cut-off read from the data, not from the text of the source: active = inhibition above about 30%; inactive = the rest.

CCc1ccc(C(=O)COc2ncnc3sc(C)c(C)c23)cc1	none
Cc1ccc(S(=O)(=O)Nc2nc(-c3ccc4c(c3)NC(=O)C(C)O4)c(C)s2)cc1 (stereo not given)	USP10 block 41
COc1cc(NC(=O)CN2CCCc3ccccc32)cc(OC)c1OC	none
Cc1cc(=O)n2[nH]c(C(c3ccccc3)c3ccccc3)nc2n1	none
Fc1ccc(Cc2nc(-c3ccnc(N4CCCC4)c3)no2)cc1	USP28 block 47.9
c1ccc(-c2nc(CSc3nnc(C4CC4)n3-c3ccccc3)cs2)cc1	none
COc1ccc(CNC(=O)[C@H](C)NC(=O)C2CCN(C(=O)[C@H](Cc3ccccc3)NC(=O)OC(C)(C)C)CC2)cc1	none
Cc1ccnc(Nc2nc(C)c(C(=O)NC3CCCC3)s2)c1	none
COc1cccc(OC)c1C(=O)OCC(=O)Nc1ccc(Oc2ccccc2)cc1	USP28 block 34
COc1ccc(OC)c(NC(=O)c2sc(-c3ccccc3)nc2C)c1	OTUD3 block 47.9, USP28 block 44.3
CSc1nnc(-c2csc(-c3cccc(C(F)(F)F)c3)n2)n1C	USP28 block 78
O=C1CC(C(=O)Nc2ccccc2Cl)n2nc(-c3ccccc3)cc2N1 (stereo not given)	none
O=C(COc1ccc(F)cc1)Nc1cnc(-c2ccc(Cl)cc2)nc1	none
O=c1ccc(-c2cc3ccccc3o2)cn1Cc1ccccc1-c1ccccc1	UCHL1 block 38.2, OTUD3 block 46.5, USP28 block 62.4
O=c1cc(CN2CCc3ccccc3C2)nc2nc(NCc3ccccc3)[nH]n12	none
O=C(Nc1ccccc1Cl)c1cc(-c2ccncc2)n[nH]1	USP28 block 79
Cc1cc(Cl)ccc1NC(=O)c1cc(-c2ccncc2)n[nH]1	USP28 block 72
Cc1c(C)n(-c2ccc(Br)cn2)c2ncnc(NCCCO)c12	none
O=c1c2ccccc2nc(CSc2nc3ccc4[nH]snc4c3n2)n1-c1ccccc1	USP28 block 51.0
CN1c2ccc(C(=O)Nc3ccccc3F)cc2-c2ccccc2S1(=O)=O	none
Cc1cnn(CC2CN(Cc3csc(-c4ccco4)n3)CCO2)c1 (stereo not given)	none
O=c1c2c(ccn1Cc1nc(C3CC3)no1)ccn2Cc1cccnc1	USP28 block 30.8
O=C(COc1ncnc2scc(-c3ccccc3)c12)Nc1cc(C(F)(F)F)ccc1Cl	none
O=C1N(Cc2ccc(F)cc2)CCN1c1ccc2c(c1)OCO2	USP28 block 48.3
Cc1nn(-c2ccccc2)c(C)c1C(=O)OCC(=O)N(C)c1ccccc1	none
CN1C(=O)c2cc(NC(=O)c3ccccc3Cl)ccc2Oc2ccccc21	USP28 block 79.8
Cc1ccccc1Cn1ccc(NC(=O)c2noc(C)c2[N+](=O)[O-])n1	USP28 block 75
COc1ccc(C)cc1NC(=O)CN1C(=O)C2CCCC2=Nc2ccccc21 (stereo not given)	OTUD3 block 34.6
CCN1C(=O)c2cc(NC(=O)c3ccc(F)cc3)ccc2Oc2ccccc21	USP28 block 44.7
Oc1cc(OCc2cccc(C(F)(F)F)c2)ccc1-c1ccn[nH]1	USP28 block 81
NC(=O)C(NCc1ccc(Br)cc1F)c1ccccc1 (stereo not given)	none
Cc1nn(-c2ccccc2)c(C)c1C(=O)OCC(=O)Nc1cccc(C#N)c1	USP28 block 65.8
COc1ccc(CCNC(=O)CCn2c(=O)c3ccccc3n(Cc3ccc(C)cc3)c2=O)cc1OC	none
COc1ccc(-c2nc(-c3nnn(Cc4ccccc4)c3C)no2)cc1OC	none
COc1ccccc1-c1nc(-c2nnn(Cc3ccccc3)c2C)no1	USP28 block 45.3
Fc1ccc(-c2nn3c(-c4ccc5c(c4)OCO5)nnc3s2)cc1	none
Cc1cc(-c2cnc(N3CCCC(C)C3)nc2C2CCNCC2)on1 (stereo not given)	none
Cc1nc(-c2ccccc2)sc1C(=O)Nc1ccc2cc[nH]c2c1	none
CC(=O)c1cccc(NC(=O)c2sc(-c3ccccc3)nc2C)c1	USP28 block 33.4
CCOc1ccc(CN2C(=O)c3ccccc3C2C(=O)NCc2ccccc2OC)cc1 (stereo not given)	none
Cn1cc(-c2noc(Cc3cccc(C(F)(F)F)c3)n2)ccc1=O	USP28 block 79
CCN(C)C(=O)c1c2c(-c3ccc(OC)cc3)ncnc2n2ccccc12	none
Cc1nc2ncnn2c2c1CCN2CCN1CCCCC1	none (no result: USP28 block)
O=c1c2c(ccn1Cc1ccccc1F)ccn2Cc1cccnc1	none (no result: USP28 block)
O=C(Cn1c(=O)n(Cc2ccccc2)c(=O)c2ncccc21)NCc1ccccc1Cl	USP10 block 51.2, USP7 block 33.4
Cn1c(SCc2ccccc2)nnc1-c1csc(-c2ccccc2)n1	USP28 block 41
O=c1cc(CN2CCc3ccccc3C2)nc2nc(NCc3ccc(Cl)cc3)[nH]n12	USP28 block 30
COc1ccc(OCc2nc(-c3ccc(N4CCCCCC4)nc3)no2)cc1	none
COc1ccc(-c2nc(-c3nnn(Cc4cccc(F)c4)c3C)no2)c(OC)c1	USP28 block 41.7
C/C(=C\Cc1c(O)cc(C)c(C=O)c1O)CC[C@@]1(C)[C@H](C)CCC(=O)[C@@H]1C	USP10 block 37.5
COc1ccc(CCNC(=O)CCn2c(=O)c3ccccc3n(Cc3ccc(F)cc3)c2=O)cc1OC	USP28 block 31.1
Cc1sc2ncnc(OCc3ccc(F)cc3Cl)c2c1C	USP28 block 58
CSc1ccc(/C=C/c2nc(-c3ccccc3O)n[nH]2)cc1	none
Nc1ccc(SCc2nnc(-c3cccc(F)c3)o2)cc1	none
O=C(Nc1cccc(F)c1)Nc1cccc(-c2nnc(-c3ccccc3)o2)c1	USP10 block 32.4, USP28 block 72.2
COc1ccc(C(C)=O)cc1Cn1c(=O)c2c(ncn2C2CCCC2)n(Cc2ccccc2)c1=O	none
C/C=C/c1ccc(O[C@@H](C)[C@@H](O)c2ccc(O)c(OC)c2)c(OC)c1	none
FC(F)(F)c1cccc(-c2nc(-c3ccccn3)no2)c1	none
O=C(Nc1cccc(F)c1)c1ccc(N2CCCCS2(=O)=O)cc1Cl	USP28 block 33
Cc1c(O)ccc2c(=O)c(-c3cc4ccccc4o3)coc12	none
CC(C)(C)C(=O)Nc1ccc(C(=O)Nc2cccc(-c3nnc(-c4ccccc4)o3)c2)cc1	USP10 block 37.7
Cc1cn(C)c(C2CCCN(C(=O)Cn3cnc4ccccc43)C2)n1 (stereo not given)	none
Cc1ccc2c(c1)c1ncn(Cc3nc(C)no3)c(=O)c1n2CC(=O)NCc1ccccc1	USP10 block 30, USP28 block 58
c1cnc(-c2n[nH]c(C3CCN(C4CCNC4)CC3)n2)cn1 (stereo not given)	USP28 block 50.9
CCN1C(=O)Cc2cc(NC(=O)c3ccc(-c4ccccc4)cc3)ccc21	none
CCN1CCc2c(OCC(=O)Nc3cc(C(F)(F)F)ccc3Cl)cccc2C1=O	USP28 block 32.9
Cc1ccc(CNC(=O)Cn2c(=O)cc(-c3nc(C)no3)c3ccccc32)cc1	none
Cc1ccccc1CNC(=O)CCn1cnc2c(-c3ccccc3)noc2c1=O	none

Compound activity deposited in PubChem BioAssay by Buhrlage Lab, Dana-Farber Cancer Institute and Novartis Institutes for BioMedical Research (Cambridge, Mass).
